INHIBITION data for 103 molecules are collected here from ChEMBL document CHEMBL4513216, “Probing the Open Global Health Chemical Diversity Library for Multistage-Active Starting Points for Next-Generation Antimalarials” (ACS Infect Dis, 2020).

Hit rate of the full screen: of about 69,000 compounds, about 8,600 (12%) showed an effect of 50% or more. The full list was thinned out, with strong results kept by preference.

This experiment has as its system Plasmodium berghei. Briefly: Screen against P. berghei liver stage (PbLuc), transformed with Luciferase, at 10uM. The note with it: tested at 10 uM. It counts as functional, HepG2.
With `CC(C)N1c2sc(-c3ccsc3)nc2CC1C(=O)NC1CCCC1` (stereo not drawn), the INHIBITION is 47.5%. The result for `CCn1ccc2ccnc(CC3CN(C(=O)c4ccc(F)cc4)C3)c21` reads 16.5%. For the molecule `NS(=O)(=O)CCNC(=O)c1nnn(-c2ccccc2)c1C1CC1`, the INHIBITION is 56.8%.

Take `CC(C)Nc1nc(N2CCOCC2)nc2c1CN(Cc1ccoc1)CC2`: the INHIBITION is 55.2%. The result for `Fc1ccc(Cn2ncc3c2CN(c2noc(C4CC4)n2)C3)cc1` reads 33.3%; that for `Cn1nc(C2CCCN(Cc3cc(F)ccc3F)C2)c2nccnc21` (stereo not drawn), 40%. The result for `CCn1ncc(CNC(=O)c2cn(CCC3CCCCN3)nn2)c1C` (stereo not drawn) reads 83.8%. The same measure for `O=C(NCCN1CCCC1)c1ccc2c(-c3nccs3)noc2c1`: 28.2%; for `O=S(=O)(c1cn[nH]c1)N1C[C@@H](O)[C@H](N2CCc3ccccc3C2)C1`: -51.3%. With `CN(C)C(=O)N1C[C@@H]2COC[C@]2(CNS(C)(=O)=O)C1`, the INHIBITION is on record as 14.2%.

With `CCOc1cc(C(=O)N2CCOCC2)cc2occc12`, the INHIBITION was determined as 36.6%. Regarding `CCSc1ncc(CN2CC[C@@](O)(COC)C(C)(C)C2)cn1`, the INHIBITION is 43.5%. For `CS(=O)(=O)NC[C@]12COC[C@H]1CN(CC1CCC1)C2`, the INHIBITION worked out at 66.6%.

Regarding `CC1(C)Cc2ccc(C(=O)NC3CCS(=O)(=O)C3)c(O)c2O1` (stereo not drawn), the INHIBITION is 36.8%.

With `CC(C)CS(=O)(=O)N1CCC2(CN(c3ccsc3)C(=O)CN2C)C1` (stereo not drawn), the INHIBITION was 23.6%. On to `OCCCNc1nc(O)c2c(n1)-c1ccccc1CC21CCCCC1`, for which the INHIBITION was 77.2%.

On to `Cc1cc(=O)[nH]c(-n2nc(-c3cccs3)cc2N)n1`, for which the INHIBITION was 20.9%. The same measure for `COc1cc(N2CCC(c3nccn3CCCN(C)C)CC2)nc(N)n1`: -10.9%. The result for `O=C(Nc1ccc2c(c1)C(=O)NC2=O)c1ccc(Cl)s1` reads -93.6%; that for `CCNc1cc2c(nn1)CCN(C(=O)c1cc3cccc(C)c3o1)C2`, 70.8%; that for `Cc1cccc(C(C)(C)CNc2cn[nH]c(=O)c2Cl)c1`, -5.92%. The same measure for `O=C(O)C1(n2ccc(-c3ccco3)n2)CCN(Cc2cccs2)CC1`: 43.4%; for `CN(CC(=O)NCC1CCCO1)Cc1nc2c(s1)CCCC2` (stereo not drawn): 57.1%; for `CN1CCCC(C(=O)N2CCC(Oc3ccccn3)CC2)C1` (stereo not drawn): 25.3%.

For the molecule `CC(C(=O)N1CCCCCC1)N1CCN(Cc2nccn2C)CC1` (stereo not drawn), the INHIBITION is reported as 37.4%.

As for `CCO[C@H]1CO[C@@]2(CCCN(S(=O)(=O)c3ccccc3)C2)C1`, the INHIBITION was 23.9%. The result for `Nc1nccnc1C(=O)NCCCNc1ccc(C(F)(F)F)cn1` reads 25.55%; that for `c1ccc2c(c1)CCN(c1nc(-c3ccncc3)nc3c1CCNC3)C2`, 58%. In the case of `Cc1cccc(C)c1NC(=O)c1cc(S(N)(=O)=O)c(C)o1`, the INHIBITION amounted to 52.7%. Consider `Cc1cccc(N2CCC(N3CCCC4(CNC(=O)O4)C3)CC2)c1C` (stereo not drawn), for which the INHIBITION stood at 63.4%. The result for `COCC(O)CN1CCC(=O)N(CC2CC2)Cc2ccccc21` (stereo not drawn) reads 21.5%; that for `CNC(=O)CS(=O)(=O)C1CCN(S(=O)(=O)c2ccccc2Cl)CC1`, 25.8%. The same measure for `CN(Cc1ccsc1)C(=O)Nc1ccc(S(C)(=O)=O)cc1`: 31.8%. Take `CCCC(=O)N1CCCCC1c1nccc(C)n1` (stereo not drawn): the INHIBITION is given as 20.8%. For `CN(C)C1COC2(CCN(Cc3nccs3)CC2)C1` (stereo not drawn), the INHIBITION is 11.5%. The same measure for `CN(C)S(=O)(=O)CCNc1ncc2c(n1)CCN2c1ccccc1`: -26.9%; for `Cn1c(=O)oc2ccc(Nc3ncc(C#N)cc3Cl)cc21`: 42.1%.

For the molecule `O=C(c1cccc(OCc2cscn2)c1)N1CCOCC1`, the INHIBITION came to 45.75%. The same measure for `CC(=O)Nc1nc(C(=O)NCc2ccc(N3CCOCC3)nc2)cs1`: 19.4%. On to `NC(=O)C1CCCN(Cc2ccc(C(=O)Nc3cnns3)cc2)C1` (stereo not drawn), for which the INHIBITION is 40.15%. Turning to `Cc1ccc2c(c1)SCC(=O)N2CC(=O)N1CCC[C@H]1c1nc(C)no1`, the INHIBITION is recorded as 74%. As for `CC(NCc1cnc(C2CCC2)s1)c1ccc(-n2cccn2)cc1` (stereo not drawn), the INHIBITION came to 59.4%. For `CCc1nc(CCn2ccc3nc(OC)c(C#N)cc3c2=O)no1`, the INHIBITION worked out at 32.3%. With `O=C(CC(SC1CCCCC1)C(=O)O)c1ccc(Cl)cc1` (stereo not drawn), the INHIBITION came out at 6.83%. Take `Cc1ccc2c(n1)N(CCn1cccn1)CCN(C1CCOCC1)C2`: the INHIBITION was -77.4%.

`Cc1cc(C)c2ncc(C#N)c(N3CCS(=O)(=O)CC3)c2c1`: the INHIBITION came to 36.3%. The result for `COc1c(CNCc2ccc(CS(C)(=O)=O)cc2)c(C)nn1C` reads 43.2%. For the molecule `Cc1nccn1-c1nccnc1C1CCCN(C)C1` (stereo not drawn), the INHIBITION is 34.55%. As for `COC(=O)c1ccccc1NS(=O)(=O)c1c(C)nn(C)c1C`, the INHIBITION was found to be -7.93%. The result for `CC(C)(C)c1cn(C2CCN(C(=O)c3cnccn3)CC2)nn1` reads 61.1%. Take `c1cnc(N2CCC(c3n[nH]c4ncccc34)C2)nc1` (stereo not drawn): the INHIBITION is given as 15.9%. On to `CC(=O)N(CCc1ccccc1)CC(=O)NC(C)(C)C#N`, for which the INHIBITION is on record as 59.7%. Regarding `CN(C)[C@@H]1CN(C(=O)Cc2cccs2)[C@@H]2CCCO[C@H]12`, the INHIBITION is listed as 24.6%. Turning to `C1CC(CO[C@@H]2CC[C@H]3[C@H]2OCCN3CC2CCOCC2)CCO1`, the INHIBITION is given as 7.31%. With `c1ccc2c(c1)CC(CNCc1ccncc1)(N1CCCCC1)C2`, the INHIBITION was 12.3%.

In the case of `NS(=O)(=O)CCCNC(=O)c1cnc(-c2ccsc2)s1`, the INHIBITION turned out to be 41.4%. The result for `Cc1cc(CN2CC[C@H]3OCC[C@@]3(C(=O)N3CCOCC3)C2)no1` reads 14.6%; that for `O=C(c1cnccn1)N1CCCC2(CCCN2Cc2cccnc2)C1` (stereo not drawn), -8.85%; that for `COc1ccccc1-n1c(O)cc(C)c(C#N)c1=O`, 39.1%. `Cc1ccc(OCC(=O)NC2(C#N)CCSCC2)cc1C`: the INHIBITION came to 41.4%. On to `Cc1nc(-c2ccsc2)ccc1C(=O)N(C)CC(F)(F)F`, for which the INHIBITION is reported as -4.12%. For `CN(Cc1ccccc1)c1ccc(C(F)(F)F)cn1`, the INHIBITION is recorded as 38.6%. The result for `Cc1cc(C(=O)NC(C)CC(=O)c2cccs2)n(C)n1` (stereo not drawn) reads -18.8%. The result for `C[C@@H]1CN(C(=O)C2CCS(=O)(=O)CC2)C[C@]1(C)O` reads -7.81%; that for `CCN1CC2(CC1=O)CN(C(=O)COC)CCN(S(C)(=O)=O)C2` (stereo not drawn), 63%. On to `CCCn1ncc(C2CC(=O)NCc3nc4cc(C)ccn4c32)c1C` (stereo not drawn), for which the INHIBITION came to 71.5%. For `O=C(NCC1CC1)[C@@H]1CCO[C@@H]2CCN(CCc3ccccc3)C[C@H]21`, the INHIBITION was found to be 47.1%. Turning to `Cc1cc(NC2CC3(CCN(Cc4csc(C)n4)C3)C2)ncn1` (stereo not drawn), the INHIBITION is -31.1%. The same measure for `COCCN1CCN(Cc2ccc(F)c(C)c2)[C@H]2CS(=O)(=O)C[C@H]21`: 28.5%; for `Clc1ccc(OCCN2CCN(CCn3cncn3)CC2)cc1`: 47.4%.

As to `O=C([C@H]1COC[C@H]2CN(C3CCCC3)C[C@H]21)N1CCCO1`, the INHIBITION worked out at 71.4%. The result for `CCC1=N[C@@]2(CC[C@@H]3CN(CC(=O)N(C)C)C[C@@H]32)C(=O)N1CC(C)C` reads 29%; that for `CN(C)C(=O)Cn1c2c(ccc1=O)CC(NCc1cccnc1)CC2` (stereo not drawn), 57.1%; that for `CS(=O)(=O)N1C[C@@H]2C[C@H](C(=O)N3CCOCC3)[C@H](C1)O2`, 0.112%. The result for `CN(Cc1ccco1)[C@@H]1CN(Cc2ccco2)[C@@H]2CCCO[C@H]12` reads 15.4%; that for `Cc1cc(C[C@@H]2CCC[C@H]2NCc2cc(F)ccc2F)on1`, -1.85%; that for `CC(C)N1CCN(C(=O)c2ccc(Cn3ccccc3=O)o2)CC1`, 14.115%.

As to `COCCc1noc(CN2CCCC2Cn2cccn2)n1` (stereo not drawn), the INHIBITION is 38.8%.

As to `Cc1ccc(N2CCC3(CCN(Cc4nccs4)CC3)CC2)nn1`, the INHIBITION amounted to 26.5%. Take `CCOCCNC(=O)c1cccnc1N1CCCC1c1ccccn1` (stereo not drawn): the INHIBITION amounted to -31%. `O=C(CC1CN(Cc2ccccc2)CCO1)Nc1ccsc1` (stereo not drawn): the INHIBITION was 31.3%. The result for `Cc1cc(C(F)(F)F)c2c(C3CCCN(C(=O)C4CC4)C3)noc2n1` (stereo not drawn) reads 26.8%; that for `N[C@@H]1CC[C@H](C(=O)NCCc2nc(-c3ccccc3)cs2)C1`, -9.2%. The same measure for `CN1CCOCC12CCN(c1nncs1)CC2`: -7.24%; for `Cc1c(C)n(-c2ccccn2)c2nc3c(c(N)c12)CCCC3`: 67.1%. The same measure for `COC(=O)c1cccc(CNC(=O)c2cc(C(C)C)n(C)n2)c1`: -55.1%; for `Cc1cccc(CC(=O)N2CCN(c3nccn3C)CC2)c1`: -14.7%; for `CN1CCN(CC2(O)CCCN(C(=O)Cc3cccc(O)c3)CC2)CC1` (stereo not drawn): -2.09%. In the case of `O=C(c1cccnc1SCc1ccccc1)N1CC[C@@H](O)C1`, the INHIBITION is -34%. Take `COCc1nn(C(C)C)c2c1CCN(Cc1ccc(C)s1)C2`: the INHIBITION is recorded as -6.53%. `CCN1CC(CN(C)Cc2nc(-c3ccc(C)o3)oc2C)CC1=O` (stereo not drawn): the INHIBITION was found to be 34.2%.

On to `CC(Cn1cc(Cl)cn1)C(=O)Nc1ccc(CN2CCCCCC2)cc1` (stereo not drawn), for which the INHIBITION is recorded as 10.9%. In the case of `c1cnc(Nc2ccc(C3CCCCN3Cc3ccncc3)cn2)nc1` (stereo not drawn), the INHIBITION stood at 23.3%. The same measure for `Cc1ncsc1CCC(=O)NCc1csc(N2CCCC2)n1`: -20.8%. The result for `Cc1ccc(CN2CCC(c3cnccn3)CC2)s1` reads 18.9535%. The result for `CN(C)CC(=O)N1CCC2(CCc3ccc(-c4ccncc4)cc32)CC1` reads 21.6%; that for `CC(C)(C)c1n[nH]c(C2CN(C(=O)CCc3ccco3)CCO2)n1` (stereo not drawn), 18.15%; that for `O=C(O)c1cnc(-c2cccc3c2CCNC3)c(Cl)c1`, 2.15%. With `Cc1nc(C)n(CC2CCCN(CC(=O)Nc3ccncc3)C2)n1` (stereo not drawn), the INHIBITION is on record as -0.15%. The same measure for `CC(=O)N1N=C(c2cccs2)OC1C(=O)Nc1ccc(C(C)C)cc1` (stereo not drawn): 6.55%.

In the case of `COc1ccc(CN(C)c2ncc(S(N)(=O)=O)s2)c(OC)c1`, the INHIBITION is -28.2%.

In the case of `CC(=O)c1cnc(NCCN2CCCC2)nc1C`, the INHIBITION is on record as 33.1%. For the molecule `CCN1CCC(N2CCN(C)C3(CCC(=O)N(CCOC)CC3)C2)CC1` (stereo not drawn), the INHIBITION turned out to be 7.92%.
